NALP3 yeast inh: NALP3 inflammasome inhibitors in reconstituted yeast, primary screen, luminescence, uHTS; Yeast reconstituted NLRP3/ASC/caspase-1, beta-gal luminescence, 24 h; inhibition, % at 10 µM; 330,000 compounds, 0.39% hits;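 active = inhibition of 50% or more; inactive = inhibition below 50%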
tim10-1 inh: growth inhibitors of tim10-1 mutant yeast, primary screen, luminescence, uHTS | S. cerevisiae tim10-1 ts strain growth, BacTiter-Glo, 24 h | 330,000 compounds, 2.2% hits | inhibition, % at 20 µM;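 active = inhibition of at least 40%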;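 note: mutant grown at 25 °C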
tim23-1 inh: growth inhibitors of tim23-1 mutant yeast, primary screen, luminescence, uHTS; S. cerevisiae tim23-1 growth, BacTiter-Glo luminescence, 24 h; inhibition, % at 20 µM; AID 463212, 2010; 330,000 compounds, 1.3% hits;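 active = growth inhibition of the mutant yeast at or above 50%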;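 note: temperature-sensitive mutant grown at 25 °C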
TIM10 inh: growth inhibitors of isogenic TIM10 control yeast, primary screen, counter-screen for tim10-1 yeast inhibitor project, luminescence, uHTS | S. cerevisiae TIM10 strain growth, BacTiter-Glo luminescence, 24 h | inhibition, % at 10 µM | 330,000 compounds, 1.4% hits | AID 463195, 2010;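 active = inhibition of 40% or more at the single tested concentration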;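 note: wild-type TIM10 isogenic control strain grown at permissive 25 °C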
SKKanGAS inh: S. pyogenes SKKanGAS growth inhibitors in kanamycin, primary screen, streptokinase expression inhibitor project, SKKanGAS strain, BacTiter-Glo luminescence; 6 h; AID 1662, 2009; inhibition, % at 7.5 µM; 300,000 compounds, 1.3% hits;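 active = mean replicate score, as percent of positive control median, at least 50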;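 note: strain carries kanamycin resistance gene driven by streptokinase promoter and grows in 40 µg/ml kanamycin; loss of luminescence reflects streptokinase promoter inhibition or plain growth inhibition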
tim10-1 conf: growth inhibitors of tim10-1 mutant yeast, confirmation, single concentration, luminescence, S. cerevisiae. shares compounds with tim10-1 inh. S. cerevisiae tim10-1 ts strain growth, BacTiter-Glo, 24 h. inhibition, % at 20 µM. 7,400 compounds, 56% hits;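 active = inhibition of yeast growth at or above a set limit in either of two repeat tests at 20 µM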;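 note: tim10-1 mutant grown at permissive 25 °C to find synthetic lethal compounds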
tim10 confirm: growth inhibitors of wild-type TIM10 yeast, confirmation, counter-screen for tim10-1 synthetic lethality project, single concentration, luminescence, S. cerevisiae; S. cerevisiae tim10 strain growth, BacTiter-Glo luminescence, 24 h; inhibition, % at 10 µM; shares compounds with TIM10 inh; 4,600 compounds, 63% hits;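 active = inhibition of yeast growth at or above a set limit in either of two replicates at 10 µM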; note: this counterscreen used the strain with wild-type TIM10
tim23-1 confirm: tim23-1 mutant yeast growth inhibitors, confirmation, luminescence, single concentration; S. cerevisiae tim23-1 growth, BacTiter-Glo luminescence, 24 h; AID 463218, 2010; shares compounds with tim23-1 inh; 4,400 compounds, 83% hits; inhibition, % at 20 µM;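 active = inhibition above about 39% in either of two replicate wells at 20 µM, limit read from the data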;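 note: temperature-sensitive tim23-1 mutant grown at 25 °C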
Of the large screens only hits and unclear results are named; the others gave an inactive call (follow-up assays come after a bar, where shown). Only some compounds are listed: those with a hit (about 4.6% of all), similar ones and a draw of the others.

CCn1c(/C=C2/C(=O)N(C)c3ccccc32)nc2ccccc2c1=O	tim10-1 inh 50, tim23-1 inh 54 | tim10-1 conf 32 | tim23-1 confirm 58
O=C(c1cc(-c2ccc(F)cc2)nc2ccccc12)N1CCN(C2CCS(=O)(=O)C2)CC1 (centres undefined)	none (no result: SKKanGAS inh)
CCOc1cc(/C=C2\C(=O)N(c3cccc(C(F)(F)F)c3)C(=O)c3ccccc32)ccc1O	tim10-1 inh 42, tim23-1 inh 65 | tim10-1 conf 34 | tim23-1 confirm 47
COc1ccc(C(C[N+](=O)[O-])c2c(-c3ccccc3)cc3ccccn23)c(OC)c1 (centres undefined)	tim10-1 inh 70, tim23-1 inh 73, TIM10 inh 60 | tim10-1 conf 67 | tim10 confirm 67 | tim23-1 confirm 91
COc1cccc(C(c2c(C)[nH]n(-c3ccccc3)c2=O)c2c(C)[nH]n(-c3ccccc3)c2=O)c1OC	tim10-1 inh 52, tim23-1 inh 63 | tim10-1 conf 33 | tim23-1 confirm 55
Cc1ccc(N(CC(=O)N2CCN(c3ccccc3F)CC2)S(=O)(=O)c2c(C)noc2C)cc1	none
CCOc1ccc2nc(SCC(=O)NNC(=O)c3ccco3)c(C)cc2c1	none
N#C/C(=C\c1ccncc1)c1nc2ccccc2o1	tim10-1 inh 56, tim23-1 inh 72, TIM10 inh 42 | tim10-1 conf 43 | tim10 confirm 34 | tim23-1 confirm 61
Cc1ccc(C(=O)c2oc3nc(C)cc(C)c3c2N)cc1	none
Cc1ccc(Nc2cc(C)nc(-c3ccccc3)n2)cc1	tim10-1 inh 42, tim23-1 inh 51 | tim10-1 conf 33 | tim23-1 confirm 58
Cc1ccc(F)cc1NC(=O)CN1C(=O)NC2(CCCc3ccccc32)C1=O (centres undefined)	none
S=C(NCCSCc1ccccc1Cl)Nc1ccccc1	none
Cc1c(F)cccc1NC(=O)c1ccc2c(c1)CCN2S(C)(=O)=O	none
C[C@H]1CN([C@@H](C)CO)C(=O)c2cc(NC(=O)C3CCCCC3)ccc2O[C@H]1CN(C)S(=O)(=O)c1ccccc1	none (no result: SKKanGAS inh)
COc1ccc(C(C(=O)NC2CCCC2)N(CC2CCCO2)C(=O)Cc2cccs2)cc1OC (centres undefined)	none
Cc1cc(C)n(CC(O)Cn2c3ccc(Cl)cc3c3cc(Cl)ccc32)c(=O)n1 (centres undefined)	tim10-1 inh 57, tim23-1 inh 54, TIM10 inh 61 | tim10-1 conf 54 | tim10 confirm 56 | tim23-1 confirm 47
CCN1/C(=C/c2ccc3cccc(C)c3[n+]2CC)Sc2ccccc21	tim10-1 inh 64, tim23-1 inh 68, TIM10 inh 77, SKKanGAS inh 52 | tim10-1 conf 74 | tim10 confirm 79 | tim23-1 confirm 72
CCOc1ccccc1NC(=O)C1CCCN(S(=O)(=O)c2ccc3c(c2)C(C)(C)C(=O)N3C)C1 (centres undefined)	none
CCOc1ccc2nc(NC(=O)C3(C)CC3(Br)Br)sc2c1 (centres undefined)	tim10-1 inh 50, tim23-1 inh 74 | tim10-1 conf 40 | tim23-1 confirm 38
COc1cc(C(C)=O)ccc1COc1ccc(C(=O)O)cc1OC	none
O=C(Nc1nc(-c2ccccn2)cs1)c1ccc(Br)s1	tim10-1 inh 53, tim23-1 inh 56 | tim10-1 conf 34 | tim23-1 confirm 47
O=C1CC(c2ccccc2)CC(O)=C1C=Nc1ccccc1 (centres undefined)	none
CC(Nc1nc(-c2ccccc2)nc2ccccc12)c1ccccc1 (centres undefined)	tim10-1 inh 44, tim23-1 inh 58 | tim10-1 conf inactive | tim23-1 confirm inactive
O=C(N/N=C/c1ccc(O)cc1)c1csc2c1CCCC2	none
Cc1ccc(S(=O)(=O)CC#CCOC(=O)c2ccc([N+](=O)[O-])cc2)cc1	tim10-1 inh 60, tim23-1 inh 76 | tim10-1 conf 47 | tim23-1 confirm 81
COc1ccc(Nc2nc(-c3ccccc3)nc3ccccc23)cc1	tim10-1 inh 52, tim23-1 inh 67 | tim10-1 conf 40 | tim23-1 confirm 63
CCN1C(=O)/C(=C\C(=O)c2cccs2)c2cc(Br)ccc21	tim10-1 inh 49, tim23-1 inh 72, TIM10 inh 74 | tim10-1 conf 34 | tim10 confirm 65 | tim23-1 confirm inactive
COc1ccc(-c2ccccc2[C@H]2[C@@H]3C=CC[C@@H](C)[C@@H]3C(=O)N2Cc2ccccc2)cc1	none (no result: NALP3 yeast inh, SKKanGAS inh)
O=S(=O)(c1ccc(NC(=S)N/N=C/c2ccc(Oc3ccccc3)cc2)cc1)N1CCOCC1	none
COc1ccc(NS(=O)(=O)c2cc(NC(=O)c3ccc(=O)[nH]n3)ccc2N2CCOCC2)cc1	none (no result: SKKanGAS inh)
Cc1ccc(S(=O)(=O)/N=C2\C=C(Nc3ccc(O)cc3)C(=O)c3ccccc32)cc1	tim10-1 inh 64, tim23-1 inh 51 (no result: SKKanGAS inh) | tim10-1 conf 74 | tim23-1 confirm 70
Cc1ccc(NC(=O)CSc2ncccn2)cc1S(=O)(=O)N1CCOCC1	none (no result: SKKanGAS inh)
N/C(=N/OC(=O)c1cccc([N+](=O)[O-])c1)c1cccc([N+](=O)[O-])c1	none
Cc1cccc2sc(N(CCCN(C)C)C(=O)c3sc4ccccc4c3Cl)nc12	none (no result: SKKanGAS inh)
COc1cc(C2Nc3cccc4cccc(c34)N2)cc(OC)c1O	none (no result: SKKanGAS inh)
CCCc1c(C(=O)N/N=C/c2ccc(OCc3ccccc3)c(OC)c2)nnn1-c1nonc1N	none
O=C(c1ccc([N+](=O)[O-])cc1[N+](=O)[O-])n1cnc2ccccc21	tim10-1 inh 69, tim23-1 inh 73, TIM10 inh 59 | tim10-1 conf 76 | tim10 confirm 52 | tim23-1 confirm 84
CCN1C(=O)/C(=C\c2nc3ccccc3c(=O)n2CC)c2ccccc21	tim10-1 inh 55, tim23-1 inh 56, TIM10 inh 47 | tim10-1 conf 44 | tim10 confirm 33 | tim23-1 confirm 57
COc1ccccc1N(Cc1ccccc1)S(=O)(=O)c1cccc(C(=O)Nc2cccc(C)n2)c1	none
Cc1ccc(CS(=O)(=O)c2ncc(Cl)c(C(=O)Nc3ccc(OC(F)F)cc3)n2)cc1	tim10-1 inh 44, tim23-1 inh 65, SKKanGAS inh 54 | tim10-1 conf inactive | tim23-1 confirm 52
Cc1ccc2c(c1)N=C(c1ccccc1)CC(C(Cl)Cl)=N2	tim10-1 inh 60, tim23-1 inh 74, TIM10 inh 60 | tim10-1 conf 48 | tim10 confirm 56 | tim23-1 confirm 67
C/C(=N\Nc1nc(C(C)(C)C)cs1)c1ccc(O)cc1	none

Source: PubChem
